Records with an inconclusive call do not appear. Where a call stands in place of a potency, no number is given. Calls of active or inactive are those of the source. Calls follow the shape of the dose curve; as a rule, active = well fitted cell-killing curve with a large enough effect in the repeat runs; inconclusive = weak or mixed curves, or effect the other way; inactive = flat fitted curve, though single readings scatter.
Experiment: qHTS assay to identify small molecule agonists of the androgen receptor (AR) signaling pathway in the presence of an antagonist - cell viability counter screen (AID 1259379); also: nearly all actives have a fitted effect of over 25% in size
Conditions: MDA-kb2 viability, CellTiter-Fluor, 16 h; series mostly up to 92.4 µM
Excerpt: National Center for Advancing Translational Sciences [NCATS]
NIH Chemical Genomics Center [NCGC]
U.S. Environmental Protection Agency [EPA]
National Institutes of Environmental Health Sciences [NIEHS]
National Toxicology Program [NTP]
U.S. Food and Drug Administration [FDA]
Androgen receptor (AR) is an important member of nuclear receptor family. Its signaling plays a critical role in AR-dependent prostate cancer and other androgen related diseases. Considerable attention has been given in the past decades to develop methods to study and screen for the environmental chemicals that have the potential to interfere with metabolic homeostasis, reproduction, developmental and behavioral functions. Therefore AR binding assay for screening against androgen agonists and antagonists can be used to identify potential endocrine disruptors.
MDA-kb2 cells (from ATCC, deposited by Wilson et al.) are human breast carcinoma cells that were stably transfected with a luciferase reporter gene under control of the MMTV promoter that contains response elements for both androgen receptor (AR) and glucocorticoid receptor (GR). This particular screening for measuring luciferase reporter gene activity using MDA-kb2 cells against Tox21 10K library compounds is a confirmation study on agonist mode screening in the presence of AR-antagonist compound (Nilutamide) at 3.0uM final concentration. The cytotoxicity of the compounds was tested in parallel by measuring the cell viability using CellTiter-Fluor assay system (Promega, Madison, WI) in the same wells.
Tox21 Assay Protocol Summary:
MDA-kb2 cells (cells cultured without CO2) were dispensed at 3,000 cells/well in 4uL of culture medium into white wall/solid-bottom 1536-well plates (Corning Life Sciences, Corning, NY) using a Multidrop Combi (Thermo Fisher Scientific Inc., Waltham, MA) dispenser. The assay plates were incubated at 37C and 0% CO2 for 5hr. One uL of 3.0uM (final concentration) Nilutamide or assay buffer was added using two separate tips of Flying Reagent Dispenser (FRD, Aurora Discovery, San Diego, CA). Then 23nL of compounds dissolved in DMSO at 15 concentrations and positive controls were transferred to the assay plates using a Pintool station (Wako, San Diego, CA). The assay plates were incubated at 37C and 0% CO2 for 16 hr. After 15hr incubation at 37C, 1uL/well CellTiter-Fluor reagent (Promega Corporation) was added to each well of the assay plates using FRD. After 1hr incubation at 37C and 0% CO2, the fluorescence signal was measured using a ViewLux plate reader (PerkinElmer, Shelton, CT).
Potency is read from the fitted curve at half-maximal effect.

SMILES | Potency
c1ccc(OCC2CO2)cc1 (stereo not given) | inactive
CC(C)N1C(=O)N(c2ccccc2)CSC1=NC(C)(C)C | inactive
Cc1cc(Cl)ccc1O[C@H](C)C(=O)O | inactive
CC(C)OC(=O)C(O)(c1ccc(Cl)cc1)c1ccc(Cl)cc1 | inactive
C[As+](C)(C)CC(=O)[O-] | inactive
CN(CCCC(=O)c1cccnc1)N=O | inactive
CCSC(C)CC1CC(=O)C(/C(CC)=N/OC/C=C/Cl)=C(O)C1 (stereo not given) | inactive
O=C(CCl)Nc1ccccc1 | 61.1 µM (active)
C=CCOC(N)=O | inactive
CCOC(=O)CC(=O)CCl | 61.1 µM (active)
COP(N)(=S)OC | inactive
CC(=O)[O-].CC(=O)[O-].O.O.[Cd+2] | inactive
O=C(CCCN1CCC2(CC1)C(=O)NCN2c1ccccc1)c1ccc(F)cc1 | inactive
CCOP(=S)(OCC)SCS(=O)(=O)C(C)(C)C | inactive
O=[N+]([O-])O.O=[N+]([O-])O.[Cd] | inactive
CN(C)CCc1c[nH]c2cccc(O)c12 | inactive
CC(C)(COCC1CO1)COCC1CO1 (stereo not given) | inactive
NC(=O)CCl | inactive
Cc1cc(C)c(C2=C(OC(=O)CC(C)(C)C)C3(CCCC3)OC2=O)c(C)c1 | inactive
N#CCc1ccc(Cl)cc1 | inactive

SMILES | Potency
CN(CCCC(O)c1cccnc1)N=O (stereo not given) | inactive
Cc1ccc(CCl)cc1 | inactive
COC12CC[C@@]3(C[C@@H]1C(C)(O)C(C)(C)C)[C@H]1Cc4ccc(O)c5c4[C@@]3(CCN1CC1CC1)[C@H]2O5 (stereo not given in full) | 60.7 µM (active)
NNC(=O)c1ccccc1 | inactive
CN(C)C1CSSSC1 | inactive
CCN(CC)c1c([N+](=O)[O-])cc(C(F)(F)F)c(N)c1[N+](=O)[O-] | inactive
CCCCCCCCCC[N+](C)(C)CCCCCCCCCC | 54.5 µM (active)
[Cl][Sn]([c]1ccccc1)([c]1ccccc1)[c]1ccccc1 | 1.16 µM (active)
CCCCCCCCCCCCCCC(Br)C(=O)O (stereo not given) | inactive
CC(=[OH+])/C=C(/C)[O-].CC(=[OH+])/C=C(\C)[O-].CC(=[OH+])/C=C(\C)[O-].[Al] | inactive
CC(=O)c1cc(C(C)(C)C)cc2c1CCC2(C)C | inactive
N#CNC#N | inactive
ClCc1ccccc1CCl | 61.1 µM (active)
COc1ccc(OC)c(C=O)c1 | inactive
O=[N+]([O-])c1cc([N+](=O)[O-])c2ccccc2c1 | inactive
CCOP(=S)(OCC)OC(Cl)C(Cl)(Cl)Cl (stereo not given) | inactive
[CH3][Hg][Cl] | 21.6 µM (active)
C[C@@H]1CC[C@@]2(OC1)O[C@H]1[C@@H](O)[C@H]3[C@@H]4CC[C@H]5C[C@@H](O[C@@H]6O[C@H](CO)[C@H](O[C@@H]7O[C@H](CO)[C@@H](O)[C@H](O[C@@H]8OC[C@@H](O)[C@H](O)[C@H]8O)[C@H]7O[C@@H]7O[C@H](CO)[C@@H](O)[C@H](O[C@@H]8O[C@H](CO)[C@@H](O)[C@H](O)[C@H]8O)[C@H]7O)[C@H](O)[C@H]6O)[C@H](O)C[C@]5(C)[C@H]4CC[C@]3(C)[C@H]1[C@@H]2C | 57.8 µM (active)
Nc1ccc(Sc2ccc(N)cc2)cc1 | inactive
C[CH2][Hg][N]1C(=O)C2C(C1=O)C1(Cl)C(Cl)=C(Cl)C2(Cl)C1(Cl)Cl (stereo not given) | 13 µM (active)
